We go through nine compounds from publication PMC5540273 (PLoS ONE, 2017).

Test systems include ERN1; FER; FES; FGFR1; FGFR2; FGFR3; FGFR4; FGR; FLT1; FLT3-autoinhibited; FLT3; FLT4; FRK.
Settings in all cases: concentration: 1 μM, replicates: in singlicate; n = 1
For the next test, the system named is T1, ERK1.
T1 construct: gene MAPK3

In another test the test system is T2, ERK2.
T2 construct: gene MAPK1

For another test, the system named is T3, ERK3.
T3 construct: gene MAPK6

A further test deals with T4, ERK4.
T4 construct: gene MAPK4

The subject of the next test is T5, ERK5.
T5 construct: gene MAPK7

The next test deals with T6, ERK8.
T6 construct: gene MAPK15

The subject of the next test is T7, FAK.
T7 construct: gene PTK2
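Also: KINOMEscan kinase panel screen.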

For the compound `CC(C)c1nc(-c2cccc(NS(=O)(=O)c3c(F)cccc3F)c2F)c(-c2ccnc(Nc3ccc(N4CCOCC4)nc3)n2)s1` [GSK2008607], the “%Inh” value with ERK1 is reported as 0%; in the test on ERK2, 0%; with ERK3, 9%; in the test on ERK4, 42%; in the test on ERK5, 2%; in the test with ERK8, 93.5%. Besides, the “%Inh” value in the test on ERN1 came to 65%; in the test on FAK, 32%; with FER, 71%; with FES, 23%; in the test on FGFR1, 60%; with FGFR2, 82%. Besides, the “%Inh” value in the test with FGFR3 came out at 67%; with FGFR4, 48%; in the test on FGR, 98.7%; with FLT1, 98.6%; with FLT3-autoinhibited it was 0%; in the test on FLT3 it was 70%. For the same compound, the “%Inh” value in the test with FLT4 was 99.9%; with FRK, 98.8%.

In the case of `COc1ccc(Nc2nccc(N3CCC(NC(=O)Nc4cccc(OC)c4)C3)n2)cc1` (stereo not drawn) [GSK1379742], the “%Inh” value came out at 0% with ERK1; 0% in the test on ERK2; 9% in the test on ERK3; 0% in the test with ERK4; 0% in the test on ERK5; 36% in the test with ERK8. For the same compound, the “%Inh” value in the test on ERN1 is 0%; in the test on FAK, 0%; in the test on FER it was 26%; in the test with FES it was 9%; in the test with FGFR1, 5%; with FGFR2 it was 7%. The “%Inh” value came out at 5% in the test on FGFR3; 0% with FGFR4; 17% with FGR; 36% in the test with FLT1; 20% in the test on FLT3-autoinhibited; 35% in the test with FLT3. Further, the “%Inh” value in the test with FLT4 is 0%; in the test on FRK it was 8%.

Turning to `Nc1n[nH]c2cnc(-c3ccccc3)cc12` [SB-642124], the “%Inh” value in the test on ERK1 is reported as 0%; with ERK2, 0%; in the test on ERK3, 0%; with ERK4 it was 25%; in the test on ERK5, 0%; in the test on ERK8, 6%. The “%Inh” value stood at 13% with ERN1; 0% in the test on FAK; 0% in the test on FER; 0% in the test on FES; 2% with FGFR1; 35% in the test on FGFR2. In addition, the “%Inh” value came out at 16% with FGFR3; 13% in the test with FGFR4; 32% in the test with FGR; 0% with FLT1; 0% with FLT3-autoinhibited; 0% in the test on FLT3. Further, the “%Inh” value in the test with FLT4 is listed as 8%; in the test with FRK, 10%.

For the compound `O=C(Nc1cccc(-c2nn3ccccc3c2-c2ccnc(Nc3cccc(F)c3)n2)c1)c1c(F)ccc(F)c1Cl` [GSK357952], the “%Inh” value was 0% in the test with ERK1; 0% in the test with ERK2; 0% with ERK3; 0% in the test on ERK4; 0% in the test with ERK5; 20% in the test on ERK8. Also, the “%Inh” value in the test on ERN1 was found to be 17%; in the test with FAK it was 0%; with FER, 45%; in the test on FES, 6%; in the test with FGFR1 it was 14%; in the test with FGFR2, 0%. Moreover, the “%Inh” value with FGFR3 is recorded as 19%; with FGFR4 it was 0%; in the test on FGR, 97.1%; with FLT1, 89%; in the test on FLT3-autoinhibited, 15%; in the test on FLT3, 51%. Further, the “%Inh” value was determined as 38% in the test on FLT4 and 76% in the test with FRK.

In the case of `CCc1ccc(-c2ccc3c(c2)-c2c(cnn2C)S(=O)(=O)N3C)cc1`, the “%Inh” value in the test with ERK1 amounted to 4%; with ERK2, 6%; in the test with ERK3, 0%; with ERK4 it was 0%; with ERK5, 0%; with ERK8 it was 0%. Further, the “%Inh” value is on record as 0% with ERN1; 38% in the test on FAK; 0% in the test on FER; 0% with FES; 3% in the test with FGFR1; 0% in the test with FGFR2. Also, the “%Inh” value in the test with FGFR3 is 0%; in the test with FGFR4, 0%; with FGR, 0%; in the test on FLT1, 0%; with FLT3-autoinhibited it was 9%; in the test on FLT3, 0%. The “%Inh” value in the test with FLT4 and in the test with FRK was 0% in each case.

Take `CC(C)(C)c1ccc2nccc(Nc3cccc(O)c3)c2c1` [GW856795]: the “%Inh” value with ERK1, with ERK2, in the test with ERK3, in the test on ERK4, in the test with ERK5 and with ERK8 was 0% in each case. Also, the “%Inh” value in the test on ERN1 is 66%; in the test with FAK, 0%; with FER, 0%; in the test with FES it was 0%; in the test on FGFR1 it was 0%; with FGFR2, 0%. The “%Inh” value was 0% in the test with FGFR3; 0% in the test with FGFR4; 54% in the test with FGR; 0% in the test on FLT1; 64% with FLT3-autoinhibited; 10% in the test with FLT3. In addition, the “%Inh” value is listed as 0% with FLT4 and 84% with FRK.

Take `C[C@@H]1CC[C@@H](C(=O)Nc2ccccc2)CN1c1cc(-c2ccc3c(N)n[nH]c3c2)nc(N)n1` [GSK2286062]: the “%Inh” value turned out to be 10% in the test on ERK1; 0% in the test on ERK2; 0% in the test on ERK3; 28% with ERK4; 0% with ERK5; 0% in the test on ERK8. Further, the “%Inh” value is 0% in the test on ERN1; 0% with FAK; 13% in the test with FER; 12% in the test with FES; 0% in the test on FGFR1; 0% with FGFR2. The “%Inh” value in the test on FGFR3 stood at 4%; with FGFR4, 0%; in the test with FGR, 19%; in the test on FLT1, 0%; with FLT3-autoinhibited, 0%; in the test on FLT3, 0%. Besides, the “%Inh” value in the test with FLT4 and with FRK was 0% in each case.

As for `Cn1cc(-c2[nH]c3cc(NC(=O)[C@H](N)C4CCCCC4)cc4c3c2C=NNC4=O)cn1`, the “%Inh” value in the test on ERK1 was determined as 33%; with ERK2 it was 22%; in the test on ERK3, 0%; with ERK4, 6%; in the test on ERK5 it was 27%; with ERK8, 55%. Also, the “%Inh” value with ERN1 is on record as 21%; in the test on FAK, 5%; in the test with FER, 13%; in the test with FES it was 0%; in the test on FGFR1, 97.9%; with FGFR2, 89%. Moreover, the “%Inh” value was determined as 86% in the test with FGFR3; 97.3% in the test with FGFR4; 87% in the test on FGR; 81% with FLT1; 96.3% with FLT3-autoinhibited; 100% in the test on FLT3. The “%Inh” value came to 99.5% in the test on FLT4 and 0% with FRK.

Turning to `COc1ccc(Nc2nccc(NCCNC(=O)c3cc4ccccc4s3)n2)cc1` [GSK1379896], the “%Inh” value with ERK1, in the test with ERK2, with ERK3, with ERK4, in the test with ERK5 and with ERK8 was 0% in each case. Besides, the “%Inh” value in the test on ERN1 was determined as 0%; with FAK it was 11%; in the test with FER it was 12%; with FES, 0%; in the test on FGFR1, 0%; in the test with FGFR2, 0%. Moreover, the “%Inh” value with FGFR3 was found to be 5%; in the test with FGFR4, 9%; in the test on FGR, 1%; with FLT1, 19%; in the test on FLT3-autoinhibited, 0%; in the test on FLT3, 0%. Besides, the “%Inh” value is listed as 10% with FLT4 and 0% in the test with FRK.
